In ChEMBL document CHEMBL2218924, “A broad activity screen in support of a chemogenomic map for kinase signalling research and drug discovery” (Biochem J, 2013) one finds residual activity data, which are given here for 22 compounds.

Structures are written as SMILES.

Assay [1] addresses MAP kinase-activated protein kinase 3 (Homo sapiens) (UniProt Q16644). Conditions: at 1 µM.
Assay [2] has as its target Mitogen-activated protein kinase 3 (Homo sapiens) (UniProt P27361). To be noted: at 1 µM.
Assay [3] shares this target. To be noted: at 10 µM.
Assay [4] addresses MAP kinase-activated protein kinase 3 (Homo sapiens) (UniProt Q16644). Conditions: at 10 µM.
The target in assay [5] is Serine/threonine-protein kinase MARK1 (Homo sapiens) (UniProt Q9P0L2). Conditions: at 1 µM.
Assay [6] shares this target. To be noted: at 10 µM.
The target of assay [7] is Dual specificity mitogen-activated protein kinase kinase 1 (Homo sapiens) (UniProt Q02750). Conditions: at 1 µM.
For assay [8] the target is unchanged. To be noted: at 10 µM.
In assay [9] the target is Maternal embryonic leucine zipper kinase (Homo sapiens) (UniProt Q14680). To be noted: at 1 µM.
Assay [10] shares this target. To be noted: at 10 µM.
For assay [11], the target named is Misshapen-like kinase 1 (Homo sapiens) (UniProt Q8N4C8). To be noted: at 1 µM.
The target is the same in assay [12]. Conditions: at 10 µM.
The target in assay [13] is T1, Dual specificity mitogen-activated protein kinase kinase 6 (Homo sapiens) (UniProt P52564).
T1 sequence (whole entry): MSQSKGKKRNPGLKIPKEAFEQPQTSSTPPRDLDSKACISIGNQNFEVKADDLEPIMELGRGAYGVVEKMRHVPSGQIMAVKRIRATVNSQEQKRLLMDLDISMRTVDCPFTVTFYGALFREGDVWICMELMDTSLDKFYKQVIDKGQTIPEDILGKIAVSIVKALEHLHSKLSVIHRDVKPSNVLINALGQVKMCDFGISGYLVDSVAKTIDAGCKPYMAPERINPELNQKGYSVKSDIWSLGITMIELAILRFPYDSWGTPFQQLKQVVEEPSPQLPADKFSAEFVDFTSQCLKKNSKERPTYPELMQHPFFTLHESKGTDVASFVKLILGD
Conditions: at 1 µM.

The target of assay [14] is T1, Dual specificity mitogen-activated protein kinase kinase 6 (Homo sapiens). To be noted: at 10 µM.
The target of assay [15] is T2, Dual specificity mitogen-activated protein kinase kinase 7 (Homo sapiens) (UniProt O14733).
T2 sequence (whole entry): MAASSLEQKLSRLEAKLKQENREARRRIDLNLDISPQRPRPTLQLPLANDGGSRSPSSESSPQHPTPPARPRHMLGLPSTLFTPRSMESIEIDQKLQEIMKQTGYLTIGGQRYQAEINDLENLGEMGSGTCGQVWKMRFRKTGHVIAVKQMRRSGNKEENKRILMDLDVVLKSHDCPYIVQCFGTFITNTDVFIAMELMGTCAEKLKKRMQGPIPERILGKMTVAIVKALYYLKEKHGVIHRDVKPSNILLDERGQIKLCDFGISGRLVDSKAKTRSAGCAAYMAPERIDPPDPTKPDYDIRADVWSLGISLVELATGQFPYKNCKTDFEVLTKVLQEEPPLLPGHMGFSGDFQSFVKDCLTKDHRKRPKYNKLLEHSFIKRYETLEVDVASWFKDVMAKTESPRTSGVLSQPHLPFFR
To be noted: at 1 µM.

Assay [16] has as its target T2, Dual specificity mitogen-activated protein kinase kinase 7 (Homo sapiens). To be noted: at 10 µM.
Assay [17] addresses MAP kinase-activated protein kinase 2 (Homo sapiens) (UniProt P49137). To be noted: at 1 µM.
The target is the same in assay [18]. To be noted: at 10 µM.
The target of assay [19] is Mitogen-activated protein kinase 1 (Homo sapiens) (UniProt P28482). Conditions: at 1 µM.
The target is the same in assay [20]. To be noted: at 10 µM.

Sequence of MAP kinase-activated protein kinase 2 (Homo sapiens) (P49137 whole entry, looked up): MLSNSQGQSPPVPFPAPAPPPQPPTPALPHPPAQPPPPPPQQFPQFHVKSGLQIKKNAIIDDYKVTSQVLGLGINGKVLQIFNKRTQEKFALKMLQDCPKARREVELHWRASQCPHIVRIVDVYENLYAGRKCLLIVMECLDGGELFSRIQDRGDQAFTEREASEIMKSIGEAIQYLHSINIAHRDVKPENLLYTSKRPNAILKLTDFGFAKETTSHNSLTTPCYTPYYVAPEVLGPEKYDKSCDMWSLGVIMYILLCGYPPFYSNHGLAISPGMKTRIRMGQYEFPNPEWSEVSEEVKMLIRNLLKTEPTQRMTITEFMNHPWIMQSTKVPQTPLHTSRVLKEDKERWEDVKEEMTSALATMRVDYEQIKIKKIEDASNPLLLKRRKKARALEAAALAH
Sequence of MAP kinase-activated protein kinase 3 (Homo sapiens) (Q16644 whole entry, looked up): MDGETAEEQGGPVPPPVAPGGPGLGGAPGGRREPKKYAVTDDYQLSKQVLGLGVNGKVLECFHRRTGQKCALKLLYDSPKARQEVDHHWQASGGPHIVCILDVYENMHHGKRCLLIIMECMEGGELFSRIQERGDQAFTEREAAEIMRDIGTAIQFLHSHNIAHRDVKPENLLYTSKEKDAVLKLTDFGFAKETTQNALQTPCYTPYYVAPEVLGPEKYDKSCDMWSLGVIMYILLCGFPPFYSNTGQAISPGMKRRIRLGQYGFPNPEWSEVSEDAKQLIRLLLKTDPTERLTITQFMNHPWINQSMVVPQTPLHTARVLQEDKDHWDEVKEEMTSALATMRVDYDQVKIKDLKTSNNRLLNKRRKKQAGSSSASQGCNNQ
Sequence of Mitogen-activated protein kinase 3 (Homo sapiens) (P27361 whole entry): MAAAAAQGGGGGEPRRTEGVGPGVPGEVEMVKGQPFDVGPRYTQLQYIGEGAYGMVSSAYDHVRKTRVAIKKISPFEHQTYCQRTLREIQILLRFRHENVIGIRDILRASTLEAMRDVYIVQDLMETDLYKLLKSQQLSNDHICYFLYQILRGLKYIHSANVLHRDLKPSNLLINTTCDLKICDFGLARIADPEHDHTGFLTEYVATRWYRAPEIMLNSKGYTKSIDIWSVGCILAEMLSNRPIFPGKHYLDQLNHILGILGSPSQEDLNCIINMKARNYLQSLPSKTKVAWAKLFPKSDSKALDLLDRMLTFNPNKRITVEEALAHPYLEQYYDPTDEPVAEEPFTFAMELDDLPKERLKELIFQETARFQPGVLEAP
Sequence of Maternal embryonic leucine zipper kinase (Homo sapiens) (Q14680 whole entry, looked up): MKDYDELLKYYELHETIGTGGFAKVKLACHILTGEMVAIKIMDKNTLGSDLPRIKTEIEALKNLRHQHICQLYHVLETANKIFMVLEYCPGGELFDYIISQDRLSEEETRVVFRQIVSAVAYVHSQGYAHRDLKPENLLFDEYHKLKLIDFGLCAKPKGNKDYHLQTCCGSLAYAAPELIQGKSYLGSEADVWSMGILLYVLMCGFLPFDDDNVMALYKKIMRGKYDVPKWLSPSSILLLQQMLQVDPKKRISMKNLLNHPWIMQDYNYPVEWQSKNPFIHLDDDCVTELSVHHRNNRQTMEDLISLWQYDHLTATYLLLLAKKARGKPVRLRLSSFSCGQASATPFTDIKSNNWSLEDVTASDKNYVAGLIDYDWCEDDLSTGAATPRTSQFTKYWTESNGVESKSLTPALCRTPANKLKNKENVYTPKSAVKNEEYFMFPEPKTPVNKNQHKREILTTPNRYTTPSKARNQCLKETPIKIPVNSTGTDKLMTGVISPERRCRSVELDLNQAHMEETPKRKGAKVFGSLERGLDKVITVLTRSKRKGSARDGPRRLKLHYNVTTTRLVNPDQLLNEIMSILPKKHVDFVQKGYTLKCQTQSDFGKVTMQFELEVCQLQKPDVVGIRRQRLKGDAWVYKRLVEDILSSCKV
Sequence of Dual specificity mitogen-activated protein kinase kinase 1 (Homo sapiens) (Q02750 whole entry): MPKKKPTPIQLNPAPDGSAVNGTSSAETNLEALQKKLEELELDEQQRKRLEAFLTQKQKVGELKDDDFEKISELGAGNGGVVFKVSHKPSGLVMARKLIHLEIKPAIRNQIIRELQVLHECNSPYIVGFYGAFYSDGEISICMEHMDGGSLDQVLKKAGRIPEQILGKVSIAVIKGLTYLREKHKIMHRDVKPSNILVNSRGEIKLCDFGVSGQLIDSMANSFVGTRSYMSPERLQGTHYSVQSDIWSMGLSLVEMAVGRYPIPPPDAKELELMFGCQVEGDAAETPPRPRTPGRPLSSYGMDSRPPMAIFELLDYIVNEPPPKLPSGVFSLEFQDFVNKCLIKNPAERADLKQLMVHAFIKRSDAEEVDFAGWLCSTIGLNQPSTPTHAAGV
Sequence of Misshapen-like kinase 1 (Homo sapiens) (Q8N4C8 whole entry, looked up): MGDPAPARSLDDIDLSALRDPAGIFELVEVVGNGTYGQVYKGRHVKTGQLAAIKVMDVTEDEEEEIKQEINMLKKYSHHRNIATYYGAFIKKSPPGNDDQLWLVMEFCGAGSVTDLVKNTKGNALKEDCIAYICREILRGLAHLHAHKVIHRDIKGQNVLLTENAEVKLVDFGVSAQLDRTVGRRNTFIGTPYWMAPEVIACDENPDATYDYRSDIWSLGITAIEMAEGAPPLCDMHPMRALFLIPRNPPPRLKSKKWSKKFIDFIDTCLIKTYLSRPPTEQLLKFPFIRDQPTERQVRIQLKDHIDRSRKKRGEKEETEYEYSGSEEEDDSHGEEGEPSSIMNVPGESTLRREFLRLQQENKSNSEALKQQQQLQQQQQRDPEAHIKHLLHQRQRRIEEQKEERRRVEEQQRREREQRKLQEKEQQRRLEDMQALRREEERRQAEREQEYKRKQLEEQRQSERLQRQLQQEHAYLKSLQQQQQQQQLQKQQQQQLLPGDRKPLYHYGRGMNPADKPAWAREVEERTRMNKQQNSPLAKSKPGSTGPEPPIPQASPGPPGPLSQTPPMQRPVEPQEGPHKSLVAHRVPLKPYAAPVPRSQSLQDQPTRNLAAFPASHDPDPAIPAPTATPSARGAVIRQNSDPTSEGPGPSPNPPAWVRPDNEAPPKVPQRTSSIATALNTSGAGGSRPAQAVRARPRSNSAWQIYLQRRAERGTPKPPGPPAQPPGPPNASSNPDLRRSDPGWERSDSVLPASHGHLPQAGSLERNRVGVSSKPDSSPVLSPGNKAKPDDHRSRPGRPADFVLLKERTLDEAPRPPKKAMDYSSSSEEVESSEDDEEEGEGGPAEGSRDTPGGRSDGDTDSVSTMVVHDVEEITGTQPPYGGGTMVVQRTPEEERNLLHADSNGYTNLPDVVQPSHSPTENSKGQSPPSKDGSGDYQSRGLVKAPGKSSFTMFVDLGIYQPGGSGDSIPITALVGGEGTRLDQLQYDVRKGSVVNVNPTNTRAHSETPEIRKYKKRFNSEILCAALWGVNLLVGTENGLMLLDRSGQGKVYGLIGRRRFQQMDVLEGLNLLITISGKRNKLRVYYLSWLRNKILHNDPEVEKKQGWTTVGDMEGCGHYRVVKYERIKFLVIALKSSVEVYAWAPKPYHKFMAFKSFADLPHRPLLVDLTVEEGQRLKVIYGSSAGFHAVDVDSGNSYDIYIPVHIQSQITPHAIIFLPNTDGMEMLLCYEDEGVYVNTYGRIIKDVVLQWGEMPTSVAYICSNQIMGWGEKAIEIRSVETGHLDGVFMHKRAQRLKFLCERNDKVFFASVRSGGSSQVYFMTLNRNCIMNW
Sequence of Mitogen-activated protein kinase 1 (Homo sapiens) (P28482 whole entry): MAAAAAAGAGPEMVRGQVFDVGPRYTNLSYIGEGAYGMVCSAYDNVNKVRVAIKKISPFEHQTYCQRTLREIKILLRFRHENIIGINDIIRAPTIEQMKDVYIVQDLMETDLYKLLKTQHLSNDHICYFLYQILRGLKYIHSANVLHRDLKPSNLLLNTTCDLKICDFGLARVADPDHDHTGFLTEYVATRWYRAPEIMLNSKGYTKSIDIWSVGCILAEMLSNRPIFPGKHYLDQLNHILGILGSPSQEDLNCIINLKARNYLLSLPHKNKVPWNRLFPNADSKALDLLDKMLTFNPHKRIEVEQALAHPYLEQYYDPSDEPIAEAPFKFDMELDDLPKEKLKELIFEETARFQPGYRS
Sequence of Serine/threonine-protein kinase MARK1 (Homo sapiens) (Q9P0L2 whole entry, looked up): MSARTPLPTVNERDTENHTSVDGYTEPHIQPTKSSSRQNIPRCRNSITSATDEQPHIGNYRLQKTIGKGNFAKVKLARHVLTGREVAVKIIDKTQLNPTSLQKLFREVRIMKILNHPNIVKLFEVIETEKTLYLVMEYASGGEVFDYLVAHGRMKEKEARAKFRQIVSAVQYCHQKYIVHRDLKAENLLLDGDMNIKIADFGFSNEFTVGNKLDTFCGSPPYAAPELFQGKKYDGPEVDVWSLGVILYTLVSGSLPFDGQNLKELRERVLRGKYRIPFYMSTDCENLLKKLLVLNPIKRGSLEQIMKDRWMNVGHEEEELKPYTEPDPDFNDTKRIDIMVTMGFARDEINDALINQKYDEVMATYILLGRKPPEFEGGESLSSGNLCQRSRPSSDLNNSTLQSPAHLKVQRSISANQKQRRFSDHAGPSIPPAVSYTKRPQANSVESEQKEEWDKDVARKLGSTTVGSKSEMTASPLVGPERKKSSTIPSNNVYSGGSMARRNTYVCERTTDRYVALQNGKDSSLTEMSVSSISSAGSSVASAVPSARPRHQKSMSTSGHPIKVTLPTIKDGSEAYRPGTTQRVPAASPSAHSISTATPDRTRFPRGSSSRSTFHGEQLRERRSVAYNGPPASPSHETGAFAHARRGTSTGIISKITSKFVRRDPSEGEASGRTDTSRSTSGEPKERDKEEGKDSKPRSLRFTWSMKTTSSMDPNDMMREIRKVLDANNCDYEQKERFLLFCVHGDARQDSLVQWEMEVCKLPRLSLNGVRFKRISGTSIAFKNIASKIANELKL

For `O=C1NC(=O)/C(=C/c2ccc3c(c2)OC(F)(F)O3)S1`, the residual activity in [1] is 95%.
In the case of `O=C1NC(=O)c2c1c1c3ccccc3n3c1c1c2c2ccccc2n1C1CCC3O1`, the residual activity in assay [2] stood at 128%; in [3], 83%; in assay [1], 95%; in assay [4], 95%; in assay [5] it was 38%; in assay [6], 29%. In addition, the residual activity came to 40% in [7]; 51% in assay [8]; 55% in [9]; 72% in assay [10]; 86% in assay [11]; 71% in assay [12]. The residual activity in assay [13] turned out to be 27%; in assay [14] it was 10%; in [15] it was 100%; in [16] it was 98%.
For the compound `N#C/C(=C(\N)Sc1ccc(N)cc1)c1ccccc1C(F)(F)F`, in [1], the residual activity came out at 98%.
In the case of `CCc1nc(-c2ccc(OC)cc2)[nH]c1-c1ccncc1`, the residual activity in assay [2] was 100%; in assay [17] it was 64%; in assay [18], 82%; in assay [1], 121%; in assay [4] it was 118%; in [10], 65%.
Consider `c1ccc2c(-c3ccncc3)c[nH]c2c1`, for which the residual activity in assay [1] was determined as 103%.
Still for that read-out and setting: the value for `Nc1ccc2ncnc(NCCc3ccc(Oc4ccccc4)cc3)c2c1` was 117%; that for `O=C1Nc2ccc(Cl)cc2/C1=C/c1cc(Cl)c(O)c(Cl)c1` was 92%.
On to `O=C1Nc2ccc3ncsc3c2/C1=C/c1c[nH]cn1`, for which the residual activity in assay [2] was 5%; in assay [3], 0%; in assay [19], 4%; in assay [20], -3%; in [17], 82%; in assay [18], 67%. In addition, the residual activity in assay [1] turned out to be 103%; in assay [4] it was 99%; in [5] it was 9%; in assay [6] it was 0%; in assay [7] it was 15%; in [8], 1%. In addition, the residual activity in assay [9] is 6%; in [10], 1%; in [11], 27%; in assay [12], 6%; in [13], -1%; in assay [14], 1%. For the same compound, the residual activity came to 43% in assay [15] and 12% in assay [16].
On to `NC(=O)c1ccc2[nH]c(-c3ccc(Oc4ccc(Cl)cc4)cc3)nc2c1`, for which the residual activity in [1] was determined as 111%.
On the same count and under the same terms, with `Nc1ncnc2[nH]nc(Nc3ccc(F)cc3)c12` the figure was 107%.
On to `COc1cc(OC)c(/C=C2\C(=O)Nc3ccccc32)c(OC)c1`, for which the residual activity in [2] is 96%; in [3], 85%; in assay [17] it was 88%; in assay [18] it was 94%; in [1], 103%; in assay [4], 96%. For the same compound, the residual activity amounted to 89% in [5]; 83% in assay [6]; 104% in assay [9]; 77% in assay [10]; 105% in [11]; 50% in assay [12]. The residual activity in assay [13] was determined as 105%; in [14], 87%; in [15] it was 98%; in assay [16] it was 96%.
With `O=C(Nc1cccc(Nc2cc(Nc3cccc(C(F)(F)F)c3)ncn2)c1)C1CC1`, the residual activity in assay [1] is 90%.
Regarding `N/C(=N\[N+](=O)[O-])N/N=C\c1ccc(-c2cccc([N+](=O)[O-])c2)o1`, the residual activity amounted to 94% in [2]; 99% in assay [3]; 88% in assay [4]; 98% in assay [5]; 85% in assay [6]; 92% in assay [9]. Further, the residual activity in [10] turned out to be 85%; in assay [11], 99%; in [12], 78%; in assay [13], 88%; in [14] it was 83%.
With `O=Nc1c(-c2c(O)[nH]c3ccccc23)[nH]c2ccccc12`, the residual activity in [1] was 117%.
As to `COc1ccc2c(c[n+](C)c3c4cc5c(cc4ccc23)OCO5)c1OC`, the residual activity in assay [3] was determined as 81%; in assay [17], 94%; in assay [18], 94%; in assay [1], 99%; in assay [4] it was 53%; in [5], 98%. The residual activity in [6] turned out to be 91%; in assay [7], 125%; in [8], 119%; in assay [9] it was 84%; in [10], 31%; in assay [11], 97%. The residual activity in assay [12] was 75%; in [14], 130%; in [15], 110%; in [16] it was 71%.
Regarding `O=[N+]([O-])/C=C/c1ccc2c(c1)OCO2`, the residual activity worked out at 78% in assay [2]; 86% in assay [3]; 106% in assay [19]; 84% in [20]; 84% in assay [17]; 108% in [18]. Moreover, the residual activity in [1] is 93%; in [4], 83%; in assay [5], 91%; in [6], 85%; in assay [7] it was 127%; in assay [8], 120%. Besides, the residual activity was 78% in assay [9]; 84% in assay [10]; 97% in assay [11]; 82% in assay [12]; 85% in assay [13]; 103% in [14]. Besides, the values for the residual activity in assay [15] and in assay [16] were 112% and 84%, respectively.
As to `COc1ccc(CNc2nc(N(CCO)CCO)nc3c2ncn3C(C)C)cc1`, in assay [1], the residual activity amounted to 110%.
`c1ccc(-c2n[nH]cc2-c2ccnc3ccccc23)nc1`: the residual activity in assay [1] came to 109%.
Same read-out and setting: the value for `COc1ccc(OC)c2c(=S)c3ccccc3[nH]c12` was 100%; that for `Nc1n[nH]c2nnc(-c3c(-c4ccccc4)nn4ccccc34)cc12` was 99%.
In the case of `CN[C@@H]1C[C@H]2O[C@@](C)([C@@H]1OC)n1c3ccccc3c3c4c(c5c6ccccc6n2c5c31)C(=O)NC4`, in assay [4], the residual activity was determined as 46%.
`O=C1c2ccccc2-c2nc3nnnn3nc21`: the residual activity amounted to 108% in assay [4]; 107% in [5]; 104% in [6]; 67% in [9]; 33% in [10]; 105% in assay [11]. The residual activity in assay [12] amounted to 107%; in [14], 116%; in [15] it was 66%; in [16], 39%.
